In PubChem BioAssay AID1619 (SRMLSC, 2009):
The campaign covered roughly 220,000 compounds. About 830 (0.38%) were called active.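 The calls were made as follows: active = compound inhibiting the enzyme by more than half at any dose during confirmatory dose-response retesting; inconclusive = strong single-dose inhibitors picked by rank but not retested; inactive = the rest.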 The list is a sample of the results. Measured potencies and affinities stand elsewhere.

molecular target: Leucine aminopeptidase (Plasmodium falciparum (isolate 3D7)) (UniProt Q8IL11); assay: P. falciparum M17LAP inhibitors, primary screen, biochemical, fluorogenic H-Leu-NHMec substrate, 1536-well (AID 1619); conditions: recombinant M17LAP, H-Leu-NHMec fluorogenic kinetic assay; at 30 µM; hits give high values;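 also: plate controls were full reaction with DMSO carrier for no effect and no enzyme background for full effect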
Sequence (Q8IL11 whole entry, looked up): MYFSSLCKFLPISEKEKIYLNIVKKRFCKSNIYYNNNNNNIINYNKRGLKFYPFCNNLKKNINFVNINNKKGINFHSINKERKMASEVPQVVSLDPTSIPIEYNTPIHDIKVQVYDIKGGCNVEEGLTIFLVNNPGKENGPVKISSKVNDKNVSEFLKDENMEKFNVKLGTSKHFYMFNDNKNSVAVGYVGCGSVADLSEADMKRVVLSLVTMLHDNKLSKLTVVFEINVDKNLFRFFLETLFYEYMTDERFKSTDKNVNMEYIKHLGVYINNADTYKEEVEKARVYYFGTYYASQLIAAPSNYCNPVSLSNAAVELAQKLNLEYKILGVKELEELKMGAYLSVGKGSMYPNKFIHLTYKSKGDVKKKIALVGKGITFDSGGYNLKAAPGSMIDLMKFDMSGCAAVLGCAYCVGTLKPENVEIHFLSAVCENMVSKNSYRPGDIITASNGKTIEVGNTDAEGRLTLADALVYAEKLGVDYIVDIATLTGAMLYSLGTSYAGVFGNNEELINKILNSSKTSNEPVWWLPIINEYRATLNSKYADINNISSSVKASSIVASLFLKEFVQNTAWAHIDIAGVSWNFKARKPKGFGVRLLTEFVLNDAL

inhibition, inactive:
Cc1ccc(-n2c(Cc3cccn3C)nnc2SCC(=O)NCc2ccco2)cc1 20.7%, Cc1ccc(Cn2ccc(C3CC3)n2)cc1 -1.75%, CC(=O)NC1(C(=O)O)CCCC1 9.39%, COC(=O)C1=C(O)C2(C(=O)O)CC(C(=O)OC)=C(O)C(C(=O)O)(C1)C2 -3.67%, Cc1ccc(S(=O)(=O)NCCCCCC(=O)Nc2ccccc2)cc1 3.08%, CCN1C(=O)/C(=C2/C=Cc3ccccc3N2CC)SC1=S -0.63%, Cc1[nH]nc2c1C(c1ccsc1)C(C#N)=C(N)O2 (centres undefined) 29.4%, Cc1[nH]nc2c1C(CC(C)C)C(C#N)=C(N)O2 (centres undefined) 14.9%, CC(C)CC1C(C#N)=C(N)Oc2n[nH]c(-c3cccs3)c21 (centres undefined) 73.3%, CC(C)(C)c1[nH]nc2c1C(c1cccnc1)C(C#N)=C(N)O2 (centres undefined) 5.24%, CCCc1[nH]nc2c1C(c1ccncc1)C(C#N)=C(N)O2 (centres undefined) 30.1%, CCc1[nH]nc2c1C(c1cccnc1)C(C#N)=C(N)O2 (centres undefined) 11.3%, CCCc1[nH]nc2c1C(c1ccsc1)C(C#N)=C(N)O2 (centres undefined) 2.74%, N#CC1=C(N)Oc2n[nH]c(-c3ccccc3)c2C1c1ccncc1 (centres undefined) 62.5%, CO/N=C/NC(=O)c1c(OC)ccnc1Oc1ccccc1 6.63%, CSCCC(NC(=O)c1ccc([N+](=O)[O-])cc1Cl)C(=O)OCC(=O)N(C)C (centres undefined) -3.36%, O=C(Nc1ccccc1C(=O)N1CCOCC1)C1CCCO1 (centres undefined) -7.06%, CCCc1[nH]nc2c1C(Cc1ccccc1)C(C#N)=C(N)O2 (centres undefined) 28.5%, CCCc1[nH]nc2c1C(c1cccnc1)C(C#N)=C(N)O2 (centres undefined) 9.46%, Cc1[nH]nc2c1C(CCc1ccccc1)C(C#N)=C(N)O2 (centres undefined) 68.1%, Cc1ccc(C2C(C#N)=C(N)Oc3n[nH]c(C)c32)cc1 (centres undefined) 52.9%, COC(=O)Cc1[nH]nc2c1C(c1ccc(O)c(OC)c1)C(C#N)=C(N)O2 (centres undefined) 17.1%, Cc1ccc(-c2ccc(C3C(C#N)=C(N)Oc4n[nH]c(C)c43)o2)cc1 (centres undefined) 15.7%, CCCc1[nH]nc2c1C(c1ccc(O)c(OC)c1)C(C#N)=C(N)O2 (centres undefined) 29.1%, CC(C)c1[nH]nc2c1C(c1cccnc1)C(C#N)=C(N)O2 (centres undefined) 13.5%, CC(C)NC(=O)/C=C/C(=O)O -17.6%, CCn1c(NCc2ccco2)nc2ccccc21 3.48%, Cc1cc(C)cc(OCC(=O)OCC(=O)c2ccc3c(c2)NC(=O)CO3)c1 -0.31%, O=C(CNC(=O)c1ccccc1)NCC(=O)OCc1ccccc1Cl -2.59%, O=C(CN(c1ccccc1)S(=O)(=O)c1ccc(F)cc1)NC1CCS(=O)(=O)C1 (centres undefined) 8.02%, CCOc1ccc(CC(=O)N2CCN=C2SCc2ccc([N+](=O)[O-])cc2)cc1 -3.75%, Cc1cc(C)c2cc(C(=O)N3CCC(Cc4ccccc4)CC3)[nH]c2c1 -4.41%, COC(=O)c1ccc(C(=O)OC)c(NC(=O)CSc2cccc[n+]2[O-])c1 -1.81%, Cc1ccc(-c2csc(/C(C#N)=C(\O)CCl)n2)cc1 6.37%, N#CC1=C(N)Oc2cc3ccccc3cc2C1c1cccnc1 (centres undefined) 0.21%, Cc1ccc(C2C(C#N)=C(N)Oc3nc(-c4ccccc4)[nH]c32)o1 (centres undefined) 94%, Cc1ccc(-c2c(C#N)c(N)nc3c2CCCC3)s1 9.55%, CC(=O)c1nn(-c2cccc(Cl)c2)cc1C(=O)c1ccco1 -0.97%, CC(=O)c1cc(Cl)ccc1OC(=O)c1ccco1 -7.24%, CN(C)CCNC(=O)C(c1ccccc1)c1ccccc1 4.43%, COc1cccc(C(=O)NNC(=O)C(=O)N2CCCCC2)c1 5.57%, O=C(Nc1ccc(C(=O)O)cc1)/C(=C\c1ccc2c(c1)OCO2)NC(=O)c1ccc(Br)o1 12%, O=C(Nc1cccc(C(=O)O)c1)/C(=C/c1ccc2c(c1)OCO2)NC(=O)c1cccc(Br)c1 51.7%, COCCn1nnnc1C(c1ccccc1OC)N1CCN(c2ccccc2F)CC1 (centres undefined) 0.44%, O=C(Cc1ccccc1)N1CCCC(c2nc(-c3ccc(S(=O)(=O)N4CCCC4)cc3)no2)C1 (centres undefined) 0.8%, O=C(O)CCn1cc(/C=C/C(=O)c2ccc(Cl)cc2)c(-c2cccc(Br)c2)n1 6.04%, O=C(O)CCn1cc(/C=C/C(=O)c2ccc(Cl)cc2)c(-c2ccc(Br)cc2)n1 31.8%, CN(C)c1ccc(/C=N/NC(N)=S)cc1[N+](=O)[O-] -6.38%, Nc1nonc1C(=O)N/N=C/c1cccc([N+](=O)[O-])c1 39.7%, CCCNS(=O)(=O)c1ccc(N2CCCC2=O)c([N+](=O)[O-])c1 -2.44%, CC(C)N(C(=O)C1CC(=O)OC12CCCCC2)C(C)C (centres undefined) -0.49%, CCC(=O)Nc1c(-c2ccc(OC)cc2)c(=O)c2ccccc2n1C 0.6%, O=S(=O)(Cc1ccccc1)Nc1ccc(Br)cn1 8.11%, Cc1ccc(NS(=O)(=O)Cc2ccccc2)nc1 -10.1%, Cc1nc2c(cc1C(=O)N/N=C/c1ccc(O)c(O)c1)c(=O)n(C)c(=O)n2C 13.8%, Cc1ccccc1N1C(=O)CC2(CCCC2)CC1=O -2.41%, Cc1ccc(/C=C2\NC(=S)NC2=O)cc1[N+](=O)[O-] -1.94%, CN(C)c1ccc(/C=N/N=C(N)N)cc1[N+](=O)[O-] 58.3%, COc1cc(/C=N/NC(N)=O)ccc1OC(=O)c1ccc(C)cc1 -1.66%, Cc1ccc(-n2nnc3c(=O)n(CC(=O)N4CCC(C)CC4)cnc32)cc1 13.8%, OC1COC(OCC2OC(OCc3ccccc3)C(O)C(O)C2O)C(O)C1O (centres undefined) -0.69%, Cc1ccc(C(=O)O/N=C(\c2ccccc2)c2cccnc2)cc1 -5.37%, CC(=O)C1(C)N(O)C(C)(C)C(c2cccs2)=[N+]1[O-] (centres undefined) 11.1%, CC1(C)N(O)CC(c2cccs2)=[N+]1[O-] 39.9%, NNC(=O)c1ccc(COc2ccc3ccccc3c2)o1 7.87%, O=C1C2C3C=CC(CC3)C2C(=O)N1/N=C/c1ccc(O)cc1 (centres undefined) 12.3%, O=C1c2ccccc2C(=O)N1/N=C/c1ccc(O)c(O)c1O 9.31%, COc1cc(/C=N/N2C(=O)c3ccccc3C2=O)ccc1O 10.3%, COc1cc(/C=N/N2C(=O)C3C4C=CC(CC4)C3C2=O)ccc1O (centres undefined) 18.2%, O=C(Cn1cnc2c(cnn2-c2ccccc2)c1=O)NC1CCCC1 -1.27%, O=C(Nc1cccnc1)c1ccccc1O 8.37%, CCN(C(=O)COC(=O)c1cc(-c2ccccc2)nn1-c1ccccc1)C1CCS(=O)(=O)C1 (centres undefined) -0.44%, O=C(CSc1nnc(-c2cccs2)n1-c1ccccc1)Nc1ccccc1 8.55%, COc1ccc(NC(=O)CSc2nnc(-c3cccs3)n2-c2ccccc2)cc1 0.69%, CCOC(=O)C1=C(O)C(=O)N(c2ccc(S(N)(=O)=O)cc2)C1c1cccc([N+](=O)[O-])c1 (centres undefined) 0.08%, O=C(C1=C(O)C(=O)N(CCN2CCOCC2)C1c1ccncc1)c1ccco1 (centres undefined) 17.6%, Cc1nnc(SC(C)C(=O)Nc2c(C)n(C)n(-c3ccccc3)c2=O)n1N (centres undefined) 11.1%, Cc1c(NC(=O)CSc2nnc(Nc3ccccc3)s2)c(=O)n(-c2ccccc2)n1C 20.1%, Cc1ccc(SC(C)C(=O)Nc2c(C)n(C)n(-c3ccccc3)c2=O)cc1 (centres undefined) -0.12%, Cc1c(NC(=O)C(C)Sc2ccccc2)c(=O)n(-c2ccccc2)n1C (centres undefined) 8.89%, O=C(O)CCn1c(C2CCCCC2)nc2ccccc21 10.6%, O=C(CSCc1cccc(CSCC(=O)Nc2ccccc2)n1)Nc1ccccc1 6.32%, CCc1cccc(NC(=O)CCSCCC(=O)Nc2cccc(CC)c2)c1 10.7%, CC(C)OC(=O)CSc1ncnc2c1cnn2-c1ccccc1 -11.6%, S=C(NCc1ccco1)Nc1ccccc1Cl 2.12%, Cc1cc(NS(=O)(=O)c2ccc(NC(=O)c3cnc4sccn4c3=O)cc2)nc(C)n1 -3.04%, Cc1noc(NS(=O)(=O)c2ccc(NC(=O)c3cnc4scc(C)n4c3=O)cc2)c1C 49.8%, Cc1cc(C)nc(NS(=O)(=O)c2ccc(NC(=O)CN3C(=O)c4ccccc4C3=O)cc2)n1 8.34%, COc1cc(NS(=O)(=O)c2ccc(NC(=O)CN3C(=O)c4ccccc4C3=O)cc2)nc(OC)n1 45.7%, CN1C(=O)CS(=O)c2ccc(C(=O)NCCC3=CCCCC3)cc21 (centres undefined) -0.02%, CCC(=O)N(Cc1ccc(C)cc1)Cc1cc2cc3c(cc2[nH]c1=O)OCO3 -7.35%, O=C(c1ccccc1)N1CCN(C(=O)c2ccccc2)C1c1ccccc1 -9.12%, Cc1cccc(NC(=O)CSCc2nc3c(nnn3Cc3ccc(F)cc3)c(=O)[nH]2)c1C 22.9%, O=C(CSCc1nc2c(nnn2Cc2ccc(F)cc2)c(=O)[nH]1)Nc1c(Cl)cc(Cl)cc1Cl 30.5%
